Measurements reported in PubChem BioAssay AID1490 (National Center for Advancing Translational Sciences (NCATS), 2009).
Screen size: about 310,000 compounds; about 11,000 (3.5%) were called active. Another 4% or so got no clear call; they are omitted. The sample holds actives, similar compounds and a random draw of the others, so the mix is not that of the screen. Calls follow the shape of the dose curve; as a rule, active = well fitted inhibition curve with a large enough effect; inconclusive = small, poorly fitted or top-dose-only effect, or another doubt; inactive = no such curve, though single readings can be large or run the other way.

Target: 4'-phosphopantetheinyl transferase ffp (Bacillus subtilis) (UniProt Q9F4F7)
Experiment: qHTS Assay for Inhibitors of Bacillus subtilis Sfp phosphopantetheinyl transferase (PPTase);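 also: the enzyme is Sfp with the accession as filed and its product quenches rhodamine fluorescence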;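 as to largest response in the series, negative = inhibition: 0% = enzyme reaction without inhibitor and -100% = no enzyme wells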
Conditions: Biochemical Sfp PPTase activity
Method in brief: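 Buffer: 50 mM Hepes-Na pH 7.6, 10 mM MgCl2, 0.01% Nonidet P-40, 0.01% BSA. Enzyme 15 nM, pre-exposed to compound 15 min; substrates then added and fluorescence change tracked over 30 min.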
Potency is read from the fitted curve at half-maximal effect.

SMILES	largest response in the series, negative = inhibition	Potency
C=CCn1c(C)cc(C2=NNC(=NCC)SC2)c1C		56.2 µM (active)
CC(C)(C)OC(=O)CNC(=O)c1[nH]cnc1C(=O)N[C@@H](Cc1ccccc1)C(=O)OCc1ccccc1	19.7% (inactive)	
O=C(CN1C(=O)c2ccccc2S1(=O)=O)NC1CCCCC1	15.6% (inactive)	
NC(=O)CC(NC(=O)Cc1ccc(Br)cc1)c1ccc(NC2CC3CCC2C3)c([N+](=O)[O-])c1 (stereo unspecified)	15.4% (inactive)	
Cc1ccc(S(=O)(=O)N2CCC(C(=O)NCC3CCCO3)CC2)cc1 (stereo unspecified)	21.8% (inactive)	
CN1CCN(C(=O)C2C3C=CC(C3)C2C(=O)O)CC1 (stereo unspecified)	-2.06% (inactive)	
COc1c(O)c2c(=O)cc(OC)c3c4c(OC)cc(=O)c5c(O)c(OC)c6c(c(c1C[C@@](C)(O)[C@H]6C(C)=O)c23)c54	-14.1% (inactive)	
Cc1ccc(S(=O)(=O)c2c[nH]c3ccc(C)cc3c2=O)cc1	18.3% (inactive)	
CCn1c(-c2ccncc2)n[nH]c1=S		39.8 µM (active)
O=C(NC(=S)NC1CCS(=O)(=O)C1)c1cccc([N+](=O)[O-])c1 (stereo unspecified)	-2.6% (inactive)	
CCc1ccc(-n2c(=S)sc3c(=O)n(-c4ccccc4OC)c(=S)[nH]c32)cc1	-10.9% (inactive)	
COc1cc(C(=O)NCc2ccncc2)cc(Br)c1OCc1ccccc1	4.37% (inactive)	
C[C@H](NC(=O)C1CC(=O)N(c2ccc3c(c2)OCO3)C1)C(=O)NCc1ccco1 (stereo partly specified)	4.65% (inactive)	
N#CC1=C(N)Oc2n[nH]c(CSc3ccccc3)c2C12C(=O)Nc1ccccc12 (stereo unspecified)	17.6% (inactive)	
CCCn1c(C2CCCN2c2nc(-c3ccc(C)cc3)cs2)nc2cc(Cl)c(N3CCCCC3)cc21 (stereo unspecified)	-23.2% (inactive)	
CC(=O)Nc1ccc(N2CCOCC2)c(C(=O)Nc2cccc(C)c2)c1	6.24% (inactive)	
COc1cc(/C=C/C(=O)O)cc(S(=O)(=O)Nc2ccccc2C(=O)NCCc2ccccc2)c1OC	13.6% (inactive)	
CCOC(=O)c1ccc(NC(=O)Cc2cccs2)cc1	0.409% (inactive)	
Cn1nnc(NC(=S)NC(=O)c2ccccc2)n1		35.5 µM (active)
CCN(CC(=O)Nc1ccc(S(=O)(=O)N2CCCC2)cc1)CC(=O)Nc1cccc(OC)c1		79.4 µM (active)
O=C(Nc1cccc([N+](=O)[O-])c1)Nn1cnnc1	16.6% (inactive)	
CC1CCN(CCCn2c(SCC(=O)NC3CCCC3)nc3ccccc3c2=O)CC1	6.04% (inactive)	
CCOc1cc(N2CCOCC2)c(OCC)cc1NC(=O)COc1cccc2cccnc12	1.6% (inactive)	
Cc1cc([N+](=O)[O-])ccc1NC(=O)c1ccc(NC(=O)C(C)C)cc1	6.44% (inactive)	
Cc1cccc(NC(=O)/C(=C\c2ccco2)NC(=O)c2ccccc2)c1		50.1 µM (active)
N#CC1=C(N)Oc2[nH]c(=S)[nH]c(=O)c2C12C(=O)Nc1ccccc12 (stereo unspecified)		39.8 µM (active)
